Measurements reported in PubChem BioAssay (NCI).
About 83,000 compounds went through this panel and 20% of them were active in at least one assay; those are over-represented in the sample as a whole.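 Growth was measured after 48 h exposure to one concentration of compound in 96-well plates. Values under 10 count as active.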 The source made the active and inactive calls.

Key:
Assay in all cases: NCI-60 one-dose screen, 48 h (100 = growth as untreated, 0 = no growth, -100 = all killed)
Conditions in all cases: 10 µM unless noted
[1] = test system: BT-549 breast
[2] = test system: MDA-MB-435 melanoma
[3] = test system: SW-620 colon
[4] = test system: MCF7 breast
[5] = test system: HCT-116 colon
[6] = test system: HCC-2998 colon
[7] = test system: KM12 colon

Measured: growth

CC(=O)Nc1nc(C)c(-c2csc(Nc3ccccc3)n2)s1
inactive: [1] 18.1% | [2] 43.3% | [3] 57.8% | [4] 12.3% | [5] 19.7% | [6] 52.3% | [7] 41.1%

Cc1csc(/N=C(N)/N=C(\N)c2cccc(C#N)c2)n1
active: [2] -6.51%
inactive: [1] 73.1% | [3] 44.4% | [4] 77.7% | [5] 49.7% | [6] 87.7% | [7] 46.4%

O=C(NCCNc1cc(-c2cn(-c3ccccc3)nc2-c2cccc(O)c2)ccn1)Nc1cc(C(F)(F)F)cc(C(F)(F)F)c1
active: [7] 1.09%
inactive: [1] 99.4% | [2] 98.4% | [3] 101% | [4] 87.2% | [5] 89.5% | [6] 96.2%

COc1ccc(-c2c3c(cn2Cc2cccc(OC)c2)-c2oncc2CCC3)cc1
inactive: [1] 105% | [2] 98.1% | [3] 96.4% | [4] 96.9% | [5] 96.9% | [6] 111% | [7] 83.1%

O=C(CCl)Nc1ccc(NC(=O)c2cc(Cl)ccc2O)c(Cl)c1
inactive: [1] 65.8% | [2] 66% | [3] 35.2% | [4] 29.1% | [5] 39% | [6] 105% | [7] 75.8%

COc1ccc(C(C)=C(c2ccc(OCCN(C)C)cc2)c2ccc(OCCN(C)C)cc2)cc1
active: [1] -27.3% | [2] -75.7% | [4] -67.6% | [5] -81% | [6] -69.4% | [7] -8.05%

Cc1ccc2c(n1)C(=O)C(Cl)=C(Nc1cccc(C)c1C)C2=O
active: [2] -86.5% | [3] -9.92% | [4] -59.3% | [5] -42.9%
inactive: [1] 44% | [6] 51.6% | [7] 26.1%

CC(=O)Nc1cc(N2CCOCC2)c2nc(NC(=O)c3[nH]c(C)c(Cl)c3Cl)sc2c1
inactive: [1] 74.1% | [2] 59% | [3] 84.4% | [4] 67.1% | [5] 68.5% | [6] 109% | [7] 82.4%

CCNC(=O)Oc1ccc(/C(=C(/C)c2ccc(Cl)cc2)c2ccc(OCCN3CCCCCC3)cc2)cc1
active: [3] -74.5% | [4] -37.8% | [5] -80%
inactive: [1] 77.5% | [2] 22.5% | [6] 26.1% | [7] 12.7%

Cc1ccc2c(n1)C(=O)C(Cl)=C(Nc1ccc(C(C)C)cc1)C2=O
inactive: [1] 91.9% | [7] 57.8%
active: [2] -81.2% | [3] -22.8% | [4] -56.3% | [5] -70.8% | [6] 3.71%

COc1cc(C(=O)c2cc(C(C)=O)c3cccc(C)n23)cc(OC)c1OC
active: [2] -30.1%
inactive: [1] 25.8% | [3] 26% | [5] 16.6% | [6] 61.1% | [7] 29.8%

O=C(Nc1cc(C(F)(F)F)cc(C(F)(F)F)c1)Nc1ccc2oc(=O)ccc2c1
active: [2] 3.64% | [4] 3.81% | [5] 2.09% | [7] 9.67%
inactive: [1] 10% | [3] 19.4% | [6] 11.2%

COc1ccc2c(c1)c(-c1nc(N)nnc1-c1c[nH]c3ccccc13)cn2C
active: [2] -47.8%
inactive: [1] 49.2% | [3] 17.2% | [4] 15% | [5] 23.1% | [6] 82.9% | [7] 24.4%

COC(=O)c1cccc(NC2=C(Cl)C(=O)c3nc(C)ccc3C2=O)c1
inactive: [1] 125% | [5] 27.2% | [6] 105% | [7] 106%
active: [2] -38.6% | [3] 0.0392% | [4] -35.2%

COc1ccc2c(c1)c(/C=N/Nc1ccnc3cc(Cl)ccc13)cn2C
active: [1] -76.9% | [2] -92.9% | [3] -76.6% | [4] -80.2% | [5] -82.3% | [6] -86.3% | [7] -78.1%

N#CC1=C2NCCCNc3oc(nc3C#N)Cc3ccccc3CC(=N1)O2
inactive: [1] 135% | [4] 33.8% | [5] 23.4% | [6] 114% | [7] 93.6%

Clc1ccc(CSc2nnc(-c3ccc(Cl)cc3)n2-c2ccccc2)cc1
inactive: [1] 58.6% | [2] 90% | [4] 84.5% | [5] 75.3% | [6] 95.8% | [7] 92.6%

Clc1ccc2[nH]cc(-c3nn4cc(-c5cccnc5)nc4s3)c2c1
inactive: [1] 110% | [2] 101% | [3] 104% | [5] 99.8% | [6] 117% | [7] 98%

COc1ccc(N2CCN(C3=C(Cl)C(=O)c4ncccc4C3=O)CC2)cc1
active: [2] -59.9% | [3] -4.75% | [4] -27.6% | [5] -59.7%
inactive: [1] 111% | [6] 107% | [7] 95.7%

Cn1cc(-c2nnc(N)nc2-c2c[nH]c3ccc(Br)cc23)c2cc(Br)ccc21
inactive: [1] 91.1% | [2] 93.7% | [4] 90.7% | [5] 98.8% | [6] 114% | [7] 99.4%

Cc1nc(N)sc1-c1csc(Nc2ccc(C(F)(F)F)cc2)n1
active: [1] -12%
inactive: [2] 37.8% | [3] 20.6% | [4] 17.3% | [5] 20.6% | [6] 21% | [7] 10.4%

COc1ccc(OC)c(CCn2cncc2-c2c[nH]c3ccc(Cl)cc23)c1
inactive: [2] 12.8% | [3] 43.4% | [4] 21.6% | [5] 34.5% | [6] 72.4% | [7] 40.6%

Cc1cc(C)cc(NC2=C(Cl)C(=O)c3nc(C)ccc3C2=O)c1
active: [2] -78.8% | [3] -6.15% | [4] -44.4% | [5] 9.38%
inactive: [1] 66.6% | [6] 77.6% | [7] 76.8%

COc1ccc(-c2cc(-c3ccc(N4CCOCC4)cc3)n3c(n2)nc2ccccc23)cc1OC
inactive: [1] 82.3% | [2] 93.1% | [3] 99.2% | [4] 90.1% | [5] 96% | [6] 110% | [7] 99%

C[C@H](Nc1ncnc2ccc(-c3cnc(Cl)c(NS(C)(=O)=O)c3)cc12)c1ccccc1
active: [1] -61.5% | [2] -40% | [3] 1.48% | [4] 2.5% | [5] -61.4% | [6] -77.3% | [7] -79%

CN1CCN(c2ccc(Nc3nc(NCCCNS(=O)(=O)c4ccc(C(F)(F)F)cc4)c4sccc4n3)cc2)CC1
active: [1] -88.1% | [2] -62.4% | [3] -33.5% | [4] -70% | [5] -73.8% | [6] -63.5% | [7] -25.2%
